We go through 46 compounds from the antibiotic and cytotoxicity screens of Wong et al. (2023).

Hit rate of the full screen: of about 39,000 compounds, about 500 (1.3%) were called active. What follows is part of a selection rich in actives, with near analogues and random picks from the rest.

For the experiment, the system named is S. aureus RN4220. Nature of the experiment: growth inhibition call (relative growth <= 0.2). Conditions: 50 µM.
For the compound `COc1cccnc1N`, the growth inhibition call is “inactive”.

As for `CO[C@@H]1CN(C)C(=O)c2cc(NC(=O)CC(F)(F)F)ccc2OC[C@H](C)N(C(=O)C2CCOCC2)C[C@@H]1C`, the growth inhibition call was “inactive”.

With `C[C@@H]1CN([C@H](C)CO)C(=O)c2cccc(NC(=O)Nc3ccc(C(F)(F)F)cc3)c2O[C@@H]1CN(C)Cc1ccc(Oc2ccccc2)cc1`, the growth inhibition call was “inactive”.

Turning to `CC(C)C#Cc1cnc2c(c1)C(=O)N([C@@H](C)CO)C[C@@H](C)[C@H](CN(C)C(=O)c1ccc3c(c1)OCO3)O2`, the growth inhibition call was “inactive”.

As to `Cc1noc(C)c1NC(=O)Nc1ccc2c(c1)C(=O)N([C@@H](C)CO)C[C@H](C)[C@H](CN(C)S(=O)(=O)c1ccccc1)O2`, the growth inhibition call was “inactive”.

As for `COc1cccc(S(=O)(=O)N(C)C[C@@H]2Oc3ncc(C#CC(C)C)cc3C(=O)N([C@@H](C)CO)C[C@H]2C)c1`, the growth inhibition call is “inactive”.

In the case of `C[C@@H]1CN([C@@H](C)CO)C(=O)c2cc(NC(=O)Nc3ccc(F)cc3)ccc2O[C@@H](C)CCCCO[C@@H]1CN(C)C(=O)Cc1ccccc1`, the growth inhibition call is “inactive”.

For `COc1ccc(S(=O)(=O)N(C)C[C@@H]2Oc3c(NC(=O)Nc4c(C)noc4C)cccc3C(=O)N([C@@H](C)CO)C[C@H]2C)cc1`, the growth inhibition call is “inactive”.

On to `C[C@H]1CN([C@@H](C)CO)C(=O)c2cc(NC(=O)Nc3cccc4ccccc34)ccc2O[C@H]1CN(C)C(=O)Nc1ccccc1`, for which the growth inhibition call was “inactive”.

In the case of `CC[C@@H](C)SSc1ncc[nH]1`, the growth inhibition call was “active”.

In the case of `NC(=O)N/N=C/c1ccc([N+](=O)[O-])o1`, the growth inhibition call is “active”.

Regarding `COc1ccc2c3c([nH]c2c1)[C@H](CO)N(Cc1ccc(cc1)Cl)C[C@]13CCN(CC1)Cc1nccs1`, the growth inhibition call is “inactive”.

For the compound `C[C@@H]1CN([C@@H](C)CO)S(=O)(=O)c2ccc(C#CCN(C)C)cc2O[C@@H]1CN(C)C(=O)C1CCCCC1`, the growth inhibition call is “inactive”.

`COCC(=O)N1C[C@@H](C)[C@@H](OC)CN(C)C(=O)c2cc(NC(=O)Nc3cccc(F)c3)ccc2OC[C@H]1C`: the growth inhibition call was “inactive”.

As for `CCCC#Cc1cnc2c(c1)C(=O)N([C@@H](C)CO)C[C@H](C)[C@@H](CN(C)C(=O)c1ccc3c(c1)OCO3)O2`, the growth inhibition call was “inactive”.

As for `C[C@H]1CN([C@@H](C)CO)C(=O)c2cc(NC(=O)Nc3ccc(C(F)(F)F)cc3)ccc2O[C@@H]1CN(C)Cc1ccccc1`, the growth inhibition call was “inactive”.

For the compound `C[C@H](CO)N1C[C@H](C)[C@@H](CN(C)C(=O)NC2CCCCC2)Oc2ccc(NC(=O)Nc3cccc4ccccc34)cc2C1=O`, the growth inhibition call is “inactive”.

`C[C@@H]1CN([C@H](C)CO)C(=O)c2cccc(NC(=O)c3cnccn3)c2O[C@H]1CN(C)Cc1ccc2c(c1)OCO2`: the growth inhibition call was “inactive”.

`COc1ccc(CN(C)C[C@H]2OCCCC[C@H](C)Oc3ccc(NC(=O)c4ccccc4)cc3C(=O)N([C@@H](C)CO)C[C@@H]2C)cc1`: the growth inhibition call was “inactive”.

Take `C[C@@H]1CN([C@H](C)CO)C(=O)Cc2cc(NC(=O)Cn3cnnn3)ccc2O[C@@H]1CN(C)S(=O)(=O)c1ccccc1`: the growth inhibition call was “inactive”.

Consider `C[C@@H]1CCCCO[C@H](CN(C)C(=O)Nc2ccc3c(c2)OCO3)[C@@H](C)CN([C@H](C)CO)C(=O)c2cc(NC(=O)Nc3ccccc3)ccc2O1`, for which the growth inhibition call is “inactive”.

For `Clc1ccc(C(c2ccc(Cl)cc2)[n+]2ccn(C[C@@H](OCc3ccc(Cl)cc3Cl)c3ccc(Cl)cc3Cl)c2)cc1`, the growth inhibition call was “inactive”.

Consider `N=C(N=C(N)N)NCCc1ccccc1`, for which the growth inhibition call is “inactive”.

As to `COCC#Cc1ccc2c(c1)O[C@H](CN(C)C(=O)c1ccccc1F)[C@H](C)CN([C@H](C)CO)S2(=O)=O`, the growth inhibition call was “inactive”.

Take `CN(CC(=O)O)S(=O)(=O)c1ccc(F)cc1`: the growth inhibition call was “inactive”.

As to `C[N+](C)(C)CCCCNC(=O)[C@@H]1C[C@@H]2C(=O)N[C@@H](CCCC[N+](C)(C)C)C(=O)N2[C@@H]1c1cccc(OCCO)c1`, the growth inhibition call was “inactive”.

As for `CC[C@H]1OC(=O)[C@H](C)[C@@H](O[C@H]2C[C@@](C)(OC)[C@@H](O)[C@H](C)O2)[C@H](C)[C@@H](O[C@@H]2O[C@H](C)C[C@H](N(C)C)[C@H]2O)[C@](C)(OC)C[C@@H](C)C(=O)[C@H](C)[C@@H](O)[C@]1(C)O`, the growth inhibition call is “active”.

On to `CCCNC(=O)c1cc2c(c(-c3cccc(-c4cccc(F)c4)c3)n1)[C@@H](CCO)N([S@](=O)C(C)(C)C)C2`, for which the growth inhibition call is “inactive”.

`C=C(NC(=O)C(=C)NC(=O)c1csc(C2=NC3c4csc(n4)C4NC(=O)c5csc(n5)C(C(C)(O)C(C)O)NC(=O)C5CSC(=N5)C(=CC)NC(=O)C(C(C)O)NC(=O)c5csc(n5)C3(CC2)NC(=O)C(C)NC(=O)C(=C)NC(=O)C(C)NC(=O)C(C(C)CC)NC2C=Cc3c(C(C)O)cc(nc3C2O)C(=O)OC4C)n1)C(N)=O` (stereo unspecified): the growth inhibition call was “active”.

Turning to `Cc1noc(C)c1NC(=O)Nc1ccc2c(c1)C(=O)N([C@H](C)CO)C[C@@H](C)[C@H](CN(C)S(=O)(=O)c1ccccc1)OCCCC[C@H](C)O2`, the growth inhibition call is “inactive”.

For `Cc1ccc(S(=O)(=O)N(C)C[C@H]2OCCCC[C@H](C)Oc3ccc(NC(=O)Nc4c(C)noc4C)cc3C(=O)N([C@H](C)CO)C[C@@H]2C)cc1`, the growth inhibition call is “inactive”.

For `C[C@@H]1CCCCO[C@@H](CN(C)C(=O)Nc2ccc(C(F)(F)F)cc2)[C@H](C)CN([C@@H](C)CO)C(=O)c2cc(NS(=O)(=O)c3cn(C)cn3)ccc2O1`, the growth inhibition call was “active”.

Take `CNC(=O)c1cccc(NC(=S)NC)c1`: the growth inhibition call was “inactive”.

With `CC1=C(C(=O)O)N2C(=O)C(NC(=O)C(N)c3ccc(O)cc3)C2SC1` (stereo unspecified), the growth inhibition call was “inactive”.

For `O=C(C[C@@H]1CC[C@H]2[C@@H](COC[C@H](O)CN2C(=O)Nc2ccc(Cl)c(Cl)c2)O1)NCc1ccncc1`, the growth inhibition call is “active”.

In the case of `COC(=O)c1c(C)c2c(c(C)c1O)OC(=O)c1c(C)c(Cl)c(O)c(Cl)c1O2`, the growth inhibition call was “active”.

Turning to `CCCNC(=O)N1C[C@@H](O)COC[C@H]2O[C@H](CC(=O)NCCCN3CCOCC3)CC[C@@H]21`, the growth inhibition call was “inactive”.

With `C[C@H](CO)N1C[C@H](C)[C@H](CN(C)Cc2ccc(-c3ccccc3)cc2)Oc2c(NS(=O)(=O)c3ccc(F)cc3)cccc2C1=O`, the growth inhibition call was “inactive”.

On to `C[C@@H]1CN([C@@H](C)CO)C(=O)c2cc(NC(=O)Nc3cccc4ccccc34)ccc2O[C@@H]1CN(C)S(=O)(=O)c1ccc(F)cc1`, for which the growth inhibition call is “inactive”.

Consider `COc1ccc(S(=O)(=O)N(C)C[C@@H]2Oc3c(NC(=O)C4CCOCC4)cccc3C(=O)N([C@H](C)CO)C[C@H]2C)cc1`, for which the growth inhibition call is “inactive”.

`Nc1cc(=O)[nH]c(=O)n1Cc1ccccc1`: the growth inhibition call is “inactive”.

On to `C[C@@H]1CN([C@@H](C)CO)C(=O)c2cc(NS(=O)(=O)c3cccs3)ccc2O[C@@H]1CN(C)CC1CC1`, for which the growth inhibition call is “inactive”.

As to `Cc1noc(C)c1NC(=O)Nc1ccc2c(c1)C(=O)N([C@@H](C)CO)C[C@@H](C)[C@H](CN(C)Cc1ccc(C(F)(F)F)cc1)OCCCC[C@H](C)O2`, the growth inhibition call was “inactive”.

`C[C@@H]1CCCCO[C@H](CN(C)C(=O)Nc2cccc3ccccc23)[C@H](C)CN([C@@H](C)CO)C(=O)c2cc(N(C)C)ccc2O1`: the growth inhibition call is “inactive”.

For the compound `CCCCCC(=O)Cc1cc(O)cc(O)c1C(=O)Oc1cc(CC(=O)CCCCC)c(C(=O)O)c(OC)c1`, the growth inhibition call is “active”.

In the case of `Oc1ccccc1CNc1ccc(C2CCCCC2)cc1`, the growth inhibition call is “inactive”.
